Among the data in PubChem BioAssay AID493231 (Broad Institute, 2011) are outcome values, retold here.

Each structure is given as a SMILES string. Measured potencies and affinities stand elsewhere. The source made the active and inactive calls. The rule behind the calls is not given here.

The test deals with Acyl-homoserine lactone acylase PvdQ (Pseudomonas aeruginosa (strain ATCC 15692 / DSM 22644 / CIP 104116 / JCM 14847 / LMG 12228 / 1C / PRS 101 / PAO1)) (UniProt Q9I194). Nature of the test: PvdQ acylase enzyme activity blockers – biochemical, fluorescence, plate reader and imaging, cherry-picks, dose response (AID 493231).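 Note: more negative values mean stronger inhibition of the acylase.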 The conditions noted are these: purified PvdQ acylase, fluorogenic substrate; series mostly up to 10 µM.
Chain of Acyl-homoserine lactone acylase PvdQ (Pseudomonas aeruginosa (strain ATCC 15692 / DSM 22644 / CIP 104116 / JCM 14847 / LMG 12228 / 1C / PRS 101 / PAO1)) (Q9I194 whole entry, looked up): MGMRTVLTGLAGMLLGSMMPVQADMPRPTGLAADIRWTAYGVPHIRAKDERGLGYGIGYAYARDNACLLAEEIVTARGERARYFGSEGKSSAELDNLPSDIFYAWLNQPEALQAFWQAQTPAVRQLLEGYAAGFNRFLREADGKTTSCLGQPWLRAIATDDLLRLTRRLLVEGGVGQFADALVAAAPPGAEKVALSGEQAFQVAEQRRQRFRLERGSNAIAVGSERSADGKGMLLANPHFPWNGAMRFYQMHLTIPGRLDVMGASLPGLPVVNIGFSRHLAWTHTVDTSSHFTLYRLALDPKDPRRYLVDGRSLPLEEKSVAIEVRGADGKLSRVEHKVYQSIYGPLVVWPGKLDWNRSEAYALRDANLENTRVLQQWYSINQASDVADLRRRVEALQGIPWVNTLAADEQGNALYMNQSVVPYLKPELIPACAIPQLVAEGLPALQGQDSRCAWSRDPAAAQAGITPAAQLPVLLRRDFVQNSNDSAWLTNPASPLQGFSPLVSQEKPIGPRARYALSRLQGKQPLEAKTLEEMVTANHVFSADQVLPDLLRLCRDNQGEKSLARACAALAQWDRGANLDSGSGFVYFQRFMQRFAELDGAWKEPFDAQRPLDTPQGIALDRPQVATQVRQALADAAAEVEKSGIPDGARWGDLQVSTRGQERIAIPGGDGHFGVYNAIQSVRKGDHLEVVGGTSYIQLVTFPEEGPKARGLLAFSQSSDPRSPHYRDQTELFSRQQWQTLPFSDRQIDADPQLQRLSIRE
Turning to `CC1(C)CC2(CCO1)NCCN1C(=O)CSC12` (stereo not drawn), the outcome was inactive.

Turning to `Cc1cc(N(CCCl)CCCl)ccc1C=NNC(=O)c1cccnc1`, the outcome was inactive.

For `O=[N+]([O-])c1ccc2c(c1)Cc1cc(O)ccc1-2`, the result was inactive.
